# The supplement of paper PMC9262897, “Low-cost anti-mycobacterial drug discovery using engineered E. coli” (Nature Communications, 2022)
# Where a name gives a salt, the structure may show the parent alone. ± gives the standard deviation of the averaged measurements.
# Experiments:
# Test in all cases: growth (OD600 after 10 h); higher = more growth (less inhibition)
# [1] = tested on: E. coli TESEC Alr+ wild-type control; settings: compound 0.1 mM; raw OD600 reference: median of DMSO wells 0.241, cell-free background 0.041
# Method: (§1)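 TESEC Mtb Alr E. coli, or the Alr+ wild-type control, in 384-well plates with Prestwick library compounds at 0.1 mM and 1% DMSO, across arabinose induction levels of 1E3 to 1E7 nM. Growth is read as OD600 after 10 h at 37 °C in triplicate biological replicates.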
# E. coli TESEC Mtb Alr [2] = settings: compound 0.1 mM
# Method: as §1
# E. coli TESEC Mtb Asd = settings: compound 0.1 mM
# Method: (§2)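 TESEC E. coli strains in which the native enzyme is deleted and replaced by arabinose-inducible Mtb Asd, DapB, CysH or TrpD, each grown in its selective medium. Strains were screened against the Prestwick library at 0.1 mM and 1% DMSO in 384-well format at low and high arabinose induction. Growth is read as OD600 after 10 h in triplicate.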
# E. coli TESEC Mtb Alr [3] = settings: compound 0.1 mM; remark: listed apart in the source
# Method: (§3)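 TESEC Mtb Alr E. coli (ΔaraC ΔtolC ΔentC Δalr ΔdadX, arabinose-inducible Mtb Alr) or the Alr+ wild-type control strain, grown in defined M9-fructose medium without D-alanine in 96-well plates with Prestwick library compounds at 0.1 mM and 1% DMSO. Low Alr induction is 0.1 µM arabinose and high induction is 10 mM arabinose.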
# [4] = tested on: E. coli TESEC Alr+ wild-type control; settings: compound 0.1 mM; raw OD600 reference: median of DMSO wells 0.49, cell-free background 0.052
# Method: as §3
# E. coli TESEC Mtb DapB = settings: compound 0.1 mM
# Method: as §2
# [5] = arabinose 1000 nM, raw OD600 reference: median of DMSO wells 0.294, cell-free background 0.041
# [6] = arabinose 10000 nM, raw OD600 reference: median of DMSO wells 0.264, cell-free background 0.041
# [7] = arabinose 100000 nM, raw OD600 reference: median of DMSO wells 0.201, cell-free background 0.041
# [8] = arabinose 1000000 nM, raw OD600 reference: median of DMSO wells 0.193, cell-free background 0.041
# [9] = arabinose 10000000 nM, raw OD600 reference: median of DMSO wells 0.146, cell-free background 0.041
# [10] = arabinose induction (level): High, raw OD600 reference: median of DMSO wells 0.331, cell-free background 0.041
# [11] = arabinose induction (level): Low, raw OD600 reference: median of DMSO wells 0.417, cell-free background 0.041
# [12] = arabinose 100 nM, raw OD600 reference: median of DMSO wells 0.413, cell-free background 0.052
# [13] = arabinose 10000000 nM, raw OD600 reference: median of DMSO wells […], cell-free background 0.052
# [14] = arabinose induction (level): High, raw OD600 reference: median of DMSO wells […], cell-free background 0.041
# [15] = arabinose induction (level): Low, raw OD600 reference: median of DMSO wells 0.227, cell-free background 0.041
Compound,growth [1],growth (E. coli TESEC Mtb Alr [2]; [5]),growth (E. coli TESEC Mtb Alr [2]; [6]),growth (E. coli TESEC Mtb Alr [2]; [7]),growth (E. coli TESEC Mtb Alr [2]; [8]),growth (E. coli TESEC Mtb Alr [2]; [9]),growth (E. coli TESEC Mtb Asd; [10]),growth (E. coli TESEC Mtb Asd; [11]),growth (E. coli TESEC Mtb Alr [3]; [12]),growth (E. coli TESEC Mtb Alr [3]; [13]),growth [4],growth (E. coli TESEC Mtb DapB; [14]),growth (E. coli TESEC Mtb DapB; [15])
O=C1OC(CN2CCOCC2)CN1/N=C/c1ccc([N+](=O)[O-])o1 (stereo unspecified) [Furaltadone hydrochloride],0.04157 ± 0.00012,0.0421 ± 0.002,0.0409 ± 0.0001,0.04173 ± 5.8e-05,0.0404 ± 0.00046,0.0427 ± 0.0014,0.0534 ± 0.0031,0.0559 ± 0.0011,0.0601 ± 0.0022,0.0562 ± 0.0033,–,–,–
N/C(=N\C(=O)c1nc(Cl)c(N)nc1N)NCc1ccccc1 [Benzamil hydrochloride],0.14 ± 0.0042,0.196 ± 0.0093,0.256 ± 0.0065,0.15 ± 0.0096,0.111 ± 0.0026,0.161 ± 0.0069,0.163 ± 0.006,0.199 ± 0.0084,0.41 ± 0.0064,0.299 ± 0.0065,0.502 ± 0.034,–,–
CCCN[C@H]1CCc2nc(N)sc2C1 [Pramipexole dihydrochloride],0.237 ± 0.0095,0.289 ± 0.004,0.258 ± 0.0086,0.207 ± 0.015,0.191 ± 0.01,0.15 ± 0.0057,0.262 ± 0.068,0.334 ± 0.02,0.406 ± 0.013,0.363 ± 0.012,–,–,–
Cc1cc(=O)n(-c2ccccc2)n1C [Antipyrine],0.252 ± 0.0043,0.294 ± 0.014,0.257 ± 0.0094,0.221 ± 0.013,0.176 ± 0.0026,0.1436 ± 0.0012,0.305 ± 0.04,0.371 ± 0.014,0.412 ± 0.0087,0.379 ± 0.026,–,–,–
CCc1nn(CCCN2CCN(c3cccc(Cl)c3)CC2)c(=O)n1CCOc1ccccc1 [Nefazodone HCl],0.0424 ± 0.00076,0.0444 ± 0.0031,0.04017 ± 0.00012,0.0431 ± 0.00062,0.0406 ± 0.00026,0.0473 ± 0.0025,0.0498 ± 0.0029,0.0479 ± 0.0011,0.29 ± 0.2,0.0515 ± 0.001,–,–,–
Cc1cnc(NC(=O)C2=C(O)c3ccccc3S(=O)(=O)N2C)s1 [Meloxicam],0.148 ± 0.0039,0.186 ± 0.0048,0.238 ± 0.012,0.208 ± 0.039,0.117 ± 0.0022,0.149 ± 0.0054,0.245 ± 0.035,0.296 ± 0.1,0.33 ± 0.04,0.221 ± 0.016,–,–,–
O=c1[nH]c(=O)n([C@H]2C[C@H](O)[C@@H](CO)O2)cc1I [Idoxuridine],0.2463 ± 0.002,0.285 ± 0.0078,0.268 ± 0.012,0.206 ± 0.0098,0.203 ± 0.0061,0.15 ± 0.0075,0.257 ± 0.057,0.276 ± 0.032,0.369 ± 0.032,0.376 ± 0.021,–,–,–
CC[C@H](C)C(=O)O[C@H]1C[C@@H](C)C=C2C=C[C@H](C)[C@H](CC[C@@H]3C[C@@H](O)CC(=O)O3)[C@H]21 [Lovastatin],0.256 ± 0.0052,0.307 ± 0.01,0.0518 ± 0.002,0.21 ± 0.017,0.0567 ± 0.013,0.139 ± 0.0042,0.276 ± 0.026,0.35 ± 0.065,0.43 ± 0.018,0.148 ± 0.042,0.473 ± 0.043,–,–
O=C(Oc1cccc2cccnc12)c1ccccc1 [Benzoxiquine],0.222 ± 0.0051,0.264 ± 0.016,0.28 ± 0.0036,0.172 ± 0.014,0.198 ± 0.011,0.14 ± 0.01,0.316 ± 0.12,0.289 ± 0.017,0.368 ± 0.016,0.281 ± 0.01,–,–,–
CC(C)[C@H](N)C(=O)OCCOCn1cnc2c(=O)nc(N)[nH]c21 [Valacyclovir hydrochloride],0.243 ± 0.0038,0.302 ± 0.0067,0.2661 ± 0.0012,0.22 ± 0.039,0.195 ± 0.0058,0.144 ± 0.0025,0.258 ± 0.006,0.365 ± 0.054,0.408 ± 0.0084,0.369 ± 0.0047,0.533 ± 0.17,–,–
Cc1oncc1C(=O)Nc1ccc(C(F)(F)F)cc1 [Leflunomide],0.139 ± 0.0056,0.149 ± 0.0026,0.1904 ± 0.0019,0.138 ± 0.0062,0.106 ± 0.0035,0.096 ± 0.00046,0.381 ± 0.085,0.327 ± 0.018,0.364 ± 0.021,0.158 ± 0.027,–,–,–
CN(CCOc1ccc(NS(C)(=O)=O)cc1)CCc1ccc(NS(C)(=O)=O)cc1 [Dofetilide],0.209 ± 0.0043,0.28 ± 0.0052,0.253 ± 0.008,0.171 ± 0.016,0.173 ± 0.0041,0.133 ± 0.0023,0.213 ± 0.019,0.336 ± 0.076,0.427 ± 0.0089,0.318 ± 0.0084,–,–,–
C[C@@H](O)[C@H]1C(=O)N2C(C(=O)O)=C(SCCNC=N)C[C@H]12 [Imipenem],0.216 ± 0.0037,–,–,–,–,–,0.296 ± 0.1,0.37 ± 0.065,0.165 ± 0.11,0.111 ± 0.011,0.271 ± 0.022,0.198 ± 0.012,0.231 ± 0.015
O=C(O)c1ccccc1OP(=O)(O)O [Fosfosal],0.242 ± 0.0067,–,–,–,–,–,0.349 ± 0.051,0.424 ± 0.097,0.405 ± 0.01,0.366 ± 0.0071,0.561 ± 0.049,0.21 ± 0.017,0.239 ± 0.0092
Nc1nc(/C(=C/CC(=O)O)C(=O)N[C@@H]2C(=O)N3C(C(=O)O)=CCS[C@H]23)cs1 [Ceftibuten],0.146 ± 0.0038,–,–,–,–,–,0.158 ± 0.0053,0.0769 ± 0.00091,0.0471 ± 0.00072,0.273 ± 0.01,0.252 ± 0.016,0.188 ± 0.021,0.231 ± 0.034
CCCNC(C)C(=O)Nc1c(C)csc1C(=O)OC (stereo unspecified) [Articaine hydrochloride],0.249 ± 0.0025,–,–,–,–,–,0.257 ± 0.064,0.442 ± 0.02,0.407 ± 0.015,0.316 ± 0.021,0.47 ± 0.023,0.205 ± 0.016,0.236 ± 0.043
CC[C@H]1OC(=O)[C@H](C)[C@@H](O[C@H]2C[C@@](C)(OC)[C@@H](O)[C@H](C)O2)[C@H](C)[C@@H](O[C@@H]2O[C@H](C)C[C@H](N(C)C)[C@H]2O)[C@](C)(O)C[C@@H](C)C(=O)[C@H](C)[C@@H](O)[C@]1(C)O [Erythromycin],0.04107 ± 0.00038,0.0413 ± 0.0016,0.03973 ± 5.8e-05,0.0421 ± 0.0013,0.0401 ± 0.0001,0.0414 ± 0.00076,0.0563 ± 0.0023,0.0536 ± 0.0019,0.0567 ± 0.0002,0.05153 ± 0.00031,–,–,–
COc1cc(C(=O)N2CCOCC2)cc(OC)c1OC [Trimetozine],0.253 ± 0.004,–,–,–,–,–,0.288 ± 0.0085,0.441 ± 0.018,0.401 ± 0.0073,0.363 ± 0.0044,0.616 ± 0.021,0.192 ± 0.02,0.229 ± 0.0089
NCCCC[C@H](N[C@@H](CCc1ccccc1)C(=O)O)C(=O)N1CCC[C@H]1C(=O)O [Lisinopril],0.257 ± 0.0039,–,–,–,–,–,0.35 ± 0.051,0.4 ± 0.031,0.41 ± 0.015,0.343 ± 0.0091,0.49 ± 0.035,0.212 ± 0.0046,0.316 ± 0.057
